The record followed here is PubChem BioAssay (EPA / NIEHS).

Results filed as inconclusive are left out. The source made the active and inactive calls. How the source made its calls, unless noted: active means hit-call score of the fitted dose curve at least 0.9, where 1 is the maximum; inactive means score below 0.9.

A short description of assay [1]: CCTE_Shafer_MEA_dev_firing_rate_mean: CCTE's Neural Network Formation Assay for Mean Firing Rate, Shafer Lab (AID 2284031). The method, boiled down: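 Spike frequency (spikes/recording length, averaged over active electrodes) was recorded on days 5, 7, 9 and 12 and collapsed to AUC; rat cortical cultures received compound continuously over 12 days of network development.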

Assay [2] in a line: CCTE_Shafer_MEA_dev_per_burst_spike_percent: CCTE's Neural Network Formation Assay for Percent of Spikes in a Burst, Shafer Lab (AID 2284032). The procedure, abridged:
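Value is trapezoidal AUC over recordings on days 5, 7, 9 and 12 of the well-mean fraction of spikes falling in single-electrode bursts; rat cortical cultures exposed continuously from plating, treatment renewed DIV 5 and 9, fitted downward against DMSO.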

Assay [3] can be described thus: CCTE_Shafer_MEA_dev_active_electrodes_number: CCTE's Neural Network Formation Assay for Number of Active Electrodes, Shafer Lab (AID 2284040; active means hit-call score of the fitted dose curve at least 0.9, where 1 is the maximum). The method, boiled down: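 Counts electrodes per well firing at least 5 spikes/min, recorded on days 5, 7, 9 and 12 in rat cortical cultures dosed continuously from plating (treatment refreshed DIV 5, 9). Value is the area under the curve over recordings, fitted downward relative to DMSO.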

Assay [4] in a line: CCTE_Shafer_MEA_dev_burst_rate: CCTE's Neural Network Formation Assay for Burst Rate, Shafer Lab (AID 2284042). The procedure, abridged:
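Cells plated, treated day 0; recorded DIV 5, 7, 9, 12; fed and re-treated DIV 5, 9. Endpoint: bursts per recording time, active-electrode well mean, trapezoidal AUC, fitted in decreasing direction against DMSO baseline.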

Assay [5] is described as follows: CCTE_Shafer_MEA_dev_per_burst_interspike_interval: CCTE's Neural Network Formation Assay for Burst Interspike Interval, Shafer Lab (AID 2284044). The method, boiled down:
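Mean interspike interval within single-electrode bursts, averaged over bursting electrodes, from rat cortical cultures on MEA plates recorded on days 5, 7, 9 and 12. Continuous compound exposure from plating; trapezoidal AUC fitted downward relative to DMSO.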

A short description of assay [6]: CCTE_Shafer_MEA_dev_burst_duration_mean: CCTE's Neural Network Formation Assay for Mean Burst Duration, Shafer Lab (AID 2284045). The method, boiled down:
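Rat cortical cultures, 1.5 x 10^5 cells/well with laminin drop; continuous dosing days 0–12, media plus treatment refreshed DIV 5, 9. AxIS adaptive spike detection; mean single-electrode burst duration, AUC over four recordings, negative direction vs DMSO.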

The nature of assay [7]: CCTE_Shafer_MEA_dev_interburst_interval_mean: CCTE's Neural Network Formation Assay for Mean Interburst Interval, Shafer Lab (AID 2284046).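 Further: curve fitted for decrease in interburst interval relative to DMSO.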 The procedure, abridged: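 Developing rat cortical networks on 48-well MEAs receive compound from the day of plating. Burst intervals from each active electrode are averaged per well, and AUC over the recording days is fitted in the negative direction against DMSO.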

Assay [8] is described as follows: CCTE_Shafer_MEA_dev_inter_network_spike_interval_mean: CCTE's Neural Network Formation Assay for Mean Inter-network Spike Interval, Shafer Lab (AID 2284047). The procedure, abridged:
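Rat cortical cultures, 1.5 x 10^5 cells/well on 48-well MEA plates; continuous exposure days 0–12, medium and compound refreshed DIV 5, 9. Mean time between consecutive network-spike peaks; AUC across DIV 5/7/9/12; DMSO baseline, negative fitting direction.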

A short description of assay [9]: CCTE_Shafer_MEA_dev_network_spike_number: CCTE's Neural Network Formation Assay for Number of Network Spikes, Shafer Lab (AID 2284048).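 Further: synchronized bursts across electrodes counted on days 5 7 9 12 and integrated as AUC.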 The procedure, abridged: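 Rat cortical primary cultures on 48-well MEA (16 electrodes/well); continuous exposure DIV 0–12, full medium and treatment exchange DIV 5, 9. Readout: network spike count, AxIS adaptive detection, recordings DIV 5/7/9/12 collapsed to AUC; loss-of-signal fit, DMSO baseline.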

Assay [10] in a line: CCTE_Shafer_MEA_dev_network_spike_peak: CCTE's Neural Network Formation Assay for Mean Number of Electrodes in Network Spike, Shafer Lab (AID 2284049). The procedure, abridged: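 Network-spike peak electrode count from recordings on days 5, 7, 9 and 12 was combined as trapezoidal area under the curve. Rat cortical cultures were treated continuously from plating, with compound renewed at each feed (DIV 5, 9); fits versus DMSO.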

Assay [11] can be described thus: CCTE_Shafer_MEA_dev_spike_duration_mean: CCTE's Neural Network Formation Assay for Mean Spike Duration, Shafer Lab (AID 2284051). The method, boiled down: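 Readout is the average length of network spikes, clustered firing across electrodes, summed over DIV 5, 7, 9 and 12 as area under the curve. Neurons from rat cortex developed networks on MEA plates under continuous 12-day exposure.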

Assay [12] can be described thus: CCTE_Shafer_MEA_dev_network_spike_duration_std: CCTE's Neural Network Formation Assay for Standard Deviation of Network Spike Duration, Shafer Lab (AID 2284052).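 Further: hits are decreases in network spike duration SD versus DMSO vehicle.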 The method, boiled down:
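Read-out is the trapezoidal area-under-the-curve across recordings made on days 5, 7, 9 and 12, fitted in the negative direction against DMSO baseline. Neurons were primary rat cortical cells treated from day 0, with treatment renewed at each feed.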

The nature of assay [13]: CCTE_Shafer_MEA_dev_per_network_spike_spike_number_mean: CCTE's Neural Network Formation Assay for Mean Number of Spikes in a Network Spike, Shafer Lab (AID 2284053). The method, boiled down:
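Continuous twelve-day exposure of developing rat cortical networks grown over 16 microelectrodes per well; spontaneous firing is captured at four time points, and the per-network-spike spike number is integrated over development by trapezoidal AUC.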

The subject of the next assay is DIO2 (gene 1734). The experiment in a line: CCTE_GLTED_hDIO2: CCTE's human Deiodinase 2 (DIO2) Inhibition Assay, Great Lakes Toxicology and Ecology Division (GLTED) Lab (AID 2284050; active means hit-call score of the fitted dose curve at least 0.9, where 1 is the maximum). The method, boiled down: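 Iodide released by human deiodinase 2 over 3 h with test chemical, measured spectrophotometrically via Sandell-Kolthoff cerium/arsenic reaction. Run n=3; inhibition referenced to DMSO.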

Assay [14] is described as follows: CCTE_Deisenroth_AIME_384WELL_CTox_Active: Cytotoxicity Assessment (CTOX) in CCTE's 384-well Estrogen Receptor Transactivation Assay with AIME metabolic competence (metabolism positive), Deisenroth Lab (AID 2284037; active means hit-call score of the fitted dose curve at least 0.9, where 1 is the maximum;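 further: chemicals first conditioned 2 h by alginate-bound induced rat liver S9 before cells; activity means signal loss indicating cell death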). The method, boiled down:
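Chemicals pre-incubated 2 hours with alginate-immobilised phenobarbital/beta-naphthoflavone-induced male Sprague Dawley rat liver S9, then conditioned medium applied 24 hour to VM7Luc4E2 cells. Viability by fluorogenic protease substrate; 10-point series 0.002 - 200 uM.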

As for `c1ccc2scnc2c1`, the call in assay [1], in [2], in assay [3], in [4], in assay [5] and in assay [6] was inactive. Moreover, the outcome in assay [7], in assay [8], in assay [9], in assay [10], in assay [11] and in assay [12] was inactive. Moreover, in [13], the result was inactive.

A word on the AC50: it is the concentration at which the activity in the assay is half-maximal. For the molecule `CC(=O)OC/C=C(C)/C=C/C=C(C)/C=C/C1=C(C)CCCC1(C)C`, the AC50 with DIO2 (gene 1734) was 52.6 µM (active).

`CCCCCCCCCCCCOCCOS(=O)(=O)O`: in assay [14], the AC50 was 147 µM (active).

Take `C#C[C@]1(O)CC[C@H]2[C@@H]3CCc4cc(O)ccc4[C@H]3CC[C@@]21C`: the AC50 in [14] was 77.6 µM (active).
